About 83,000 compounds went through this panel and 20% of them were active in at least one assay; those are over-represented in the sample as a whole.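 A percent growth of 40 corresponds to 60% growth inhibition; 0 means no net growth; -100 means all cells died. Active threshold: below 10.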 Unmarked numbers belong to inactive results. Active and inactive are the calls of the source.
Experiments:
Test in all cases: NCI-60 one-dose screen, 48 h (100 = growth as untreated, 0 = no growth, -100 = all killed)
Settings in all cases: 10 µM unless noted
DU-145 prostate = system: DU-145 prostate
K-562 leukemia = system: K-562 leukemia
MALME-3M melanoma = system: MALME-3M melanoma
MDA-MB-231 breast = system: MDA-MB-231 breast
RXF 393 renal = system: RXF 393 renal
SF-268 CNS = system: SF-268 CNS
SF-295 CNS = system: SF-295 CNS
UACC-257 melanoma = system: UACC-257 melanoma
M14 melanoma = system: M14 melanoma
HCT-15 colon = system: HCT-15 colon
HT29 colon = system: HT29 colon
SNB-75 CNS = system: SNB-75 CNS
SNB-19 CNS = system: SNB-19 CNS
U251 CNS = system: U251 CNS
PC-3 prostate = system: PC-3 prostate
SK-MEL-5 melanoma = system: SK-MEL-5 melanoma
UACC-62 melanoma = system: UACC-62 melanoma
LOX IMVI melanoma = system: LOX IMVI melanoma
SK-MEL-28 melanoma = system: SK-MEL-28 melanoma

Row | Compound | growth (DU-145 prostate) | growth (K-562 leukemia) | growth (MALME-3M melanoma) | growth (MDA-MB-231 breast) | growth (RXF 393 renal) | growth (SF-268 CNS) | growth (SF-295 CNS) | growth (UACC-257 melanoma) | growth (M14 melanoma) | growth (HCT-15 colon) | growth (HT29 colon) | growth (SNB-75 CNS) | growth (SNB-19 CNS) | growth (U251 CNS) | growth (PC-3 prostate) | growth (SK-MEL-5 melanoma) | growth (UACC-62 melanoma) | growth (LOX IMVI melanoma) | growth (SK-MEL-28 melanoma)
1 | CC(C)(C)c1nn(-c2ccccc2)c2c1CC1(CN2Cc2ccc3c(c2)OCO3)C(=O)c2ccccc2C1=O | 112% | 89.8% | 148% | 94.6% | 93% | 111% | 106% | 104% | 120% | 105% | 103% | 120% | 111% | 105% | 91.8% | 99.2% | 92.3% | 103% | 116%
2 | COc1ccc(-c2cc(/C=C3\C(=O)Nc4ccc(Cl)cc43)[nH]n2)cc1 | 72.6% | 24% | 33.4% | 73.9% | 51% | 66.3% | 47% | 51.7% | 44.7% | 36.1% | 11.5% | 49.8% | 71.1% | 34.2% | 67.1% | 37.9% | 40.6% | 35.2% | 61.7%
3 | CCN(C(=O)CN1CCN(c2cc3c(cc2F)c(=O)c(C(=O)O)cn3CC)CC1)c1nc(-c2ccccc2)cs1 | 23.3% | 12.3% | -5.46% (active) | 6.19% (active) | 4.13% (active) | 22.7% | -17.5% (active) | -9.83% (active) | 18.3% | 12.3% | 0.981% (active) | -5.25% (active) | 6.46% (active) | 6.31% (active) | 2.39% (active) | -55.6% (active) | -5% (active) | -35% (active) | 41.9%
4 | COc1cc(OC)c(/C=C/S(=O)(=O)Cc2cnc(OC)c(N)c2)c(OC)c1 | 1.99% (active) | 9.4% (active) | 67.3% | 11.9% | 45.5% | 38% | 2.57% (active) | 62.4% | 10.1% | 9.83% (active) | 0.841% (active) | 42.1% | 31.3% | 10.5% | 27.8% | -24.8% (active) | 40.1% | 8.96% (active) | 56.2%
5 | CCCCCCCCCC(=O)Oc1ccc(/C(=C(/C)c2ccccc2)c2ccc(OCCN3CCCC3)cc2)cc1 | 55.9% | -12.4% (active) | -62% (active) | -5.4% (active) | -32.4% (active) | 38.7% | -75.1% (active) | -51.9% (active) | -57.8% (active) | -13.4% (active) | -35.5% (active) | -11.6% (active) | 6.86% (active) | -34.3% (active) | 15.8% | -98.5% (active) | -69% (active) | -72.1% (active) | -77.9% (active)
6 | CCN(C(=O)CN1CCN(c2cc3c(cc2F)c(=O)c(C(=O)O)cn3C2CC2)CC1)c1nc(-c2ccc(OC)cc2)cs1 | 35.7% | 32.5% | 66.1% | 68.5% | 74.9% | 59.8% | 94.6% | 43.1% | 48.7% | 51.5% | 7.28% (active) | 81.8% | 78.2% | 14.1% | 20.9% | 28.9% | 17.1% | -57.9% (active) | 45.1%
7 | CCC(c1ccc(O)cc1)C(CC)c1ccc(O)c(F)c1 (centres undefined) | 97.6% | 47.4% | 85.2% | 97.2% | 92.6% | 82.6% | 84.9% | 89% | 80.5% | 78.2% | 102% | 78.7% | 125% | 89.8% | 72.1% | 66.4% | 59.4% | 87.2% | 78.9%
8 | COc1cnc2c(c1)C(=O)c1c-2n(CCCN2CCNCC2)c(=O)c2cc([N+](=O)[O-])ccc12 | -85.1% (active) | -50.1% (active) | -71.4% (active) | -77.4% (active) | 0.0319% (active) | -66.6% (active) | -14.7% (active) | 46.3% | -83.1% (active) | -80.7% (active) | -80% (active) | 2.92% (active) | -40.7% (active) | -93.3% (active) | -82.3% (active) | -7.99% (active) | -82% (active) | -86.5% (active) | -76.6% (active)
9 | COc1ccc(C(=O)/C=C/c2c[n+](=O)c3ccc(F)cc3n2[O-])cc1 | 110% | 102% | 90.9% | 106% | 129% | 96.8% | 102% | 106% | 101% | 101% | 106% | 106% | 103% | 95.1% | 104% | 111% | 92.1% | 94.2% | 111%
10 | COc1ccc(N(Cc2cc(OC)c(OC)c(OC)c2)C2OC(=O)c3ccccc32)cc1 (centres undefined) | 25.5% | 17.7% | 31.3% | 41.1% | -31.7% (active) | 44% | 16.3% | 70.8% | 25.7% | 36.1% | 5.34% (active) | -6.32% (active) | 53.3% | 19.4% | 25.2% | 18.2% | 44.2% | 46.2% | 55.5%
11 | COc1ccc(/C=C/C(=O)c2c(O)c(C)c(O)c3c2OC2=CC(O)=C(C(C)=O)C(=O)[C@]23C)cc1 | 8.23% (active) | -21.3% (active) | -57.1% (active) | -26.2% (active) | -33.3% (active) | -17.5% (active) | -22.7% (active) | -19.2% (active) | -7.97% (active) | -21.3% (active) | -27.2% (active) | -33% (active) | -14.9% (active) | -27.9% (active) | -2.15% (active) | -85.5% (active) | -59.9% (active) | -43.4% (active) | -50.7% (active)
12 | COc1cc(C(=O)/C=C/c2c(C)n([O-])c3ccc(C)cc3[n+]2=O)cc(OC)c1OC | 49.3% | 0.289% (active) | 83.8% | 85% | -32.4% (active) | 59% | 110% | 47.7% | 60.1% | 25.9% | 25.3% | 73.2% | 108% | 55.4% | 64.8% | 89% | 54% | 33% | 72.1%
13 | COc1ccc(CNc2nccnn2)cc1 | 112% | 96.2% | 100% | 106% | 88.1% | 103% | 101% | 107% | 96% | 111% | 97.8% | 85.6% | 102% | 94.9% | 101% | 101% | 93.4% | 105% | 97.7%
14 | COc1ccc(CN(c2ccc(C)cc2)C2OC(=O)c3ccccc32)cc1OC (centres undefined) | 115% | 99.6% | 104% | 117% | 104% | 113% | 100% | 95% | 110% | 96.3% | 97.9% | 90.3% | 96.5% | 86.3% | 90.6% | 94.7% | 94.9% | 93.2% | 108%
15 | CC/C=C\C[C@H](F)C/C=C1/C(=O)C=C[C@@H]1C/C=C\CCCC(=O)OC | 25.7% | -5.83% (active) | -13.6% (active) | 3.26% (active) | -45.5% (active) | 26% | 4.48% (active) | -0.592% (active) | 1.2% (active) | -32.8% (active) | -31% (active) | 61.9% | 34% | 1.8% (active) | 12.9% | -81.8% (active) | -49.4% (active) | -49.7% (active) | 9.64% (active)
16 | C=C1CCC2C3(C)COC(c4ccc(OC)cc4Br)OC3CCC2(C)C1/C=C/C1=CCOC1=O (centres undefined) | 86.6% | 31.1% | 93.9% | 78.7% | 90% | 89% | 60.6% | 58.3% | 87.3% | 65.7% | 75.6% | 82.3% | 97.4% | 74.7% | 47.7% | 45.3% | 61.9% | 71.1% | 80.2%

From PubChem BioAssay (NCI)
